This note sets out measurements from PubChem BioAssay (NCI).

Molecules are shown by their SMILES. This is part of a sample that, as a whole, favours compounds with a hit. Of some 79,000 tested, about 15% had one in any assay. A number with no mark means an inactive call. The source made the active and inactive calls. Cut-off read from the data, not from the text of the source: active = growth inhibition above about 70%; inactive = the rest.

The nature of experiment [1]: NCI Yeast Anticancer Drug Screen. Data for the rad50 strain (AID 155).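 Note: 0% = growth of vehicle-only cultures of the same strain.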 As to conditions: S. cerevisiae rad50 strain growth inhibition; at 50.0 µM; hits give high values. A digest of the protocol: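 Growth of the mutant yeast was measured after compound exposure and referenced to vehicle-treated cultures.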
The nature of experiment [2]: NCI Yeast Anticancer Drug Screen. Data for the mec2-1 strain (AID 157). As to conditions: S. cerevisiae mec2-1 strain, at 50.0 µM, hits give high values. A digest of the protocol:
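Strain: mec2-1 (DNA repair/cell cycle alteration). Compound exposure, then growth measured; inhibition expressed relative to vehicle.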

The nature of experiment [3]: NCI Yeast Anticancer Drug Screen. Data for the sgs1 mgt1 strain (AID 161).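 Note: 0% = growth of cultures given vehicle only.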 As to conditions: S. cerevisiae sgs1 mgt1 strain, at 50.0 µM, hits give high values. In a few lines: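 Mutant yeast exposed to compound; growth scored against vehicle-only wells.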
A short description of experiment [4]: NCI Yeast Anticancer Drug Screen. Data for the cln2 rad14 strain (AID 165).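 Note: 0% = growth equal to vehicle treated cultures.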 Conditions: S. cerevisiae cln2 rad14 strain, at 50.0 µM, hits give high values. In a few lines: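 Compounds are applied to the cln2 rad14 yeast strain, and growth is then compared with that of vehicle-treated cultures to give inhibition.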
Experiment [5] in a line: NCI Yeast Anticancer Drug Screen. Data for the bub3 strain (AID 167). As to conditions: S. cerevisiae bub3 mutant strain, at 50.0 µM, hits give high values. In a few lines:
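Whole-cell yeast assay. The mutant strain was incubated with compounds, and growth inhibition was determined by comparison with vehicle-treated cells.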

A short description of experiment [6]: NCI Yeast Anticancer Drug Screen. Data for the mlh1 rad18 strain (AID 175). Conditions: S. cerevisiae mlh1 rad18 strain growth inhibition; at 50.0 µM; hits give high values. A digest of the protocol: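 Read-out is yeast growth inhibition, calculated against vehicle-only controls. The compound was applied to a strain engineered with DNA damage repair alterations.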

Regarding `CC(CCl)N1CCCCCC1` (stereo not given), the growth inhibition in experiment [1] is -14.3%; in experiment [2] it was -16.8%; in experiment [3], 8%; in experiment [4], -20.8%; in experiment [5], 5.3%; in experiment [6], -6.8%.
In the case of `[O-][Cl+3]([O-])([O-])O.[O-][n+]1c2ccccc2nc2ccccc21.[Zn+2]`, the growth inhibition in experiment [1] is 58.1%; in experiment [2], 36.1%; in experiment [3], 18.6%; in experiment [4] it was 14.8%; in experiment [5], 28.3%; in experiment [6], 41.5%.
As for `CCC1(CC)C(=O)NC(=O)[N]([Sn]([CH3])([CH3])[N]2C(=O)NC(=O)C(CC)(CC)C2=O)C1=O`, the growth inhibition is -17.3% in experiment [1]; -3.7% in experiment [2]; 7.05% in experiment [3]; -19.4% in experiment [4]; -1.3% in experiment [5]; -26.1% in experiment [6].
On to `Cc1ncc(C)[n+]2c(C)csc12`, for which the growth inhibition in experiment [1] was 5%; in experiment [2] it was -7.95%; in experiment [3] it was -5.05%; in experiment [4] it was -0.4%; in experiment [5] it was -0.9%; in experiment [6], -23.4%.
For the compound `Nc1ccc2c(c1)[O][Sn]([c]1ccccc1)([c]1ccccc1)[O]C2=O`, the growth inhibition is 85.5% (active) in experiment [1]; 89.5% (active) in experiment [2]; 89.1% (active) in experiment [3]; 89.2% (active) in experiment [4]; 88.1% (active) in experiment [5]; 89.3% (active) in experiment [6].
Regarding `CCCN(CCC)CCc1ccc(OC2=CCN(C)CC2)cc1`, the growth inhibition in experiment [1] is -22.6%; in experiment [2], -22.1%; in experiment [3], 8.85%; in experiment [4] it was 16.6%; in experiment [5], -15.8%; in experiment [6], -55%.
In the case of `CC(=O)N(C)C(=O)Oc1cccc2ccccc12`, the growth inhibition in experiment [1] is -8.35%; in experiment [2], 17.4%; in experiment [3], -10.8%; in experiment [4], -34.2%; in experiment [5] it was -27.1%; in experiment [6], -0.55%.
In the case of `O=C(OC12CCN(CC1)CC2)c1ccccc1`, the growth inhibition in experiment [1] was -7.55%; in experiment [2], 8.6%; in experiment [3], 4.25%; in experiment [4], -50.2%; in experiment [5] it was 8.15%; in experiment [6], 0.5%.
Regarding `O=[As](O)(O)c1ccc(N=Nc2ccc([As](=O)(O)O)cc2)cc1`, the growth inhibition was -0.35% in experiment [1]; 11.1% in experiment [2]; -15.9% in experiment [3]; 6.8% in experiment [4]; -22.5% in experiment [5]; -16.6% in experiment [6].
As to `CC(=O)[CH-]C(C)=O.F[P-](F)(F)(F)(F)F.[Co+3].[NH-]CC[NH-].[NH-]CC[NH-]`, the growth inhibition was -1.2% in experiment [1]; -15.4% in experiment [2]; -12.2% in experiment [3]; -29.9% in experiment [4]; -4.35% in experiment [5]; -5.35% in experiment [6].
Regarding `CCOP(=O)(OCC)Oc1ccc(S(C)=O)cc1` (stereo not given), the growth inhibition in experiment [1] is -1.95%; in experiment [2], -14.8%; in experiment [3], -1%; in experiment [4] it was -10.2%; in experiment [5], 8.75%; in experiment [6] it was -0.25%.
Regarding `NC(=O)Oc1ccccc1`, the growth inhibition is -4.5% in experiment [1]; -26.4% in experiment [2]; 5.4% in experiment [3]; 12.1% in experiment [4]; -10% in experiment [5]; -3.6% in experiment [6].
On to `COc1ccc2c(c1O)C13C=C(OS(=O)(=O)c4ccc(C)cc4)C=CC1C(C2)N(C)CC3` (stereo not given), for which the growth inhibition in experiment [1] was 40.3%; in experiment [2], -4.2%; in experiment [3], 34.9%; in experiment [4], 13.9%; in experiment [5] it was -1.85%; in experiment [6] it was 3.55%.
For the compound `Cc1nc2ccccc2c(=O)n1-c1ccccc1F`, the growth inhibition in experiment [1] was -10.6%; in experiment [2] it was -30.2%; in experiment [3], -19.8%; in experiment [4], 4.8%; in experiment [5] it was -20.9%; in experiment [6], -29.8%.
As to `C/C(CCl)=N\NC1=NC2(CCCCC2)P(=O)(NNc2ncccn2)S1` (stereo not given), the growth inhibition in experiment [1] is 3.7%; in experiment [2], 12%; in experiment [3], 19.9%; in experiment [4], -0.5%; in experiment [5], 6.3%; in experiment [6] it was 15.2%.
On to `O=C(C/C(=N/O)C(=O)NC1=C(Cl)C(=O)c2ccccc2C1=O)CC(c1ccccc1)c1c(O)c2ccccc2oc1=O` (stereo not given), for which the growth inhibition in experiment [1] was 39.5%; in experiment [2], 81.1% (active); in experiment [3] it was 82.5% (active); in experiment [4], 76.8% (active); in experiment [5], 84.7% (active); in experiment [6], 87.6% (active).
As for `CCOC(=O)C(C#N)c1ccccc1` (stereo not given), the growth inhibition in experiment [1] is 22.3%; in experiment [2], 19.1%; in experiment [3], 18%; in experiment [4] it was 14.1%; in experiment [5], -9.55%; in experiment [6] it was 43.4%.
`COC[n+]1cccc(C2CCC[N+]2(C)C)c1` (stereo not given): the growth inhibition is 6.35% in experiment [1]; 1.25% in experiment [2]; 6.8% in experiment [3]; 9.9% in experiment [4]; 1.8% in experiment [5]; 15.5% in experiment [6].
As for `O=C1NCN(c2ccccc2)C12CCN(Cc1ccccc1)CC2`, the growth inhibition in experiment [1] is -4.6%; in experiment [2], -23.7%; in experiment [3] it was 14.6%; in experiment [4], 12.3%; in experiment [5] it was 3.1%; in experiment [6] it was 5.5%.
Turning to `CCNCCc1ccc(N)cc1`, the growth inhibition in experiment [1] was 5.05%; in experiment [2] it was -2.95%; in experiment [3] it was 0.8%; in experiment [4] it was -6.75%; in experiment [5], 1.85%; in experiment [6], -2.65%.
